Data as given in PubChem BioAssay.
For part of these data: Measured potencies and affinities stand elsewhere. Active and inactive are the calls of the source.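 The calls were made as follows, unless noted: active = signal rise over 3 SD above mean of control wells given weak agonist, in both repeats and first screen; inactive = the rest.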

Key:
[1] = system: TRPC4 beta (transient receptor potential cation channel C4), mouse; experiment: activators of mouse TRPC4 channel, confirmation, cell-based, Fluo4 calcium, HEK293 TRPC4beta/mu-opioid, duplicates, 10 µM (AID 2426;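 active = fluorescence ratio normalized to control raised more than 50% in primary screen plus both repeat runs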); details: Fluo4 calcium fluorescence, at 10 µM; active compounds read high
[2] = system: transient receptor potential cation channel C4 beta (TRPC4), mouse; experiment: activators of mouse TRPC4 channel, confirmation, cell-based, second round, Fluo4, HEK293 TRPC4beta/mu-opioid, 1 µM (AID 2461;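 active = primary screen active and over 50% activation in each of two duplicate runs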); details: Fluo4 calcium fluorescence, at 1 µM; active compounds read high
[3] = system: TRPC4 (transient receptor potential cation channel C4 beta), mouse; experiment: positive allosteric modulators of mouse TRPC4, confirmation, cell-based, second round, Fluo-4, HEK293 TRPC4beta/mu-opioid, 1 µM (AID 2554;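 active = primary screen hit whose fluorescence ratio, in both repeats, exceeds the weak agonist control mean by 3 SD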); details: DAMGO EC20, Fluo-4 calcium flux, at 1 µM; active compounds read high
[4] = system: TRPC4 beta (transient receptor potential cation channel C4), mouse; experiment: positive allosteric modulators of mouse TRPC4, confirmation, cell-based, Fluo-4, HEK293 TRPC4beta/mu-opioid (AID 2555;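 active = primary screen hit whose calcium fluorescence ratio, in both repeats, exceeds the weak agonist control mean by 3 SD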); details: DAMGO EC20, Fluo-4 calcium flux, at 10 µM; active compounds read high
[5] = molecular target: Short transient receptor potential channel 4 (Mus musculus) (UniProt Q9QUQ5); experiment: inhibitors of mouse TRPC4 channel, confirmation, cell-based, Fluo4, HEK293 TRPC4beta/mu-opioid (AID 2636;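 active = calcium signal cut by more than 3 SD below the full-agonist control yet still positive, in both repeats and the earlier primary screen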); details: DAMGO, Fluo4 calcium flux, at 10 µM; active compounds read high
[6] = molecular target: Short transient receptor potential channel 4 (Mus musculus) (UniProt Q9QUQ5); experiment: inhibitors of mouse TRPC4 channel, confirmation, cell-based, second round, Fluo4, HEK293 TRPC4beta/mu-opioid, 1 µM (AID 2637;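 active = calcium signal ratio cut to more than 3 SD under the fully stimulated control mean yet still positive, in both repeats and the primary screen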;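 as to inhibition: percent of integrated ratio relative to wells lacking test compound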); details: Fluo4 calcium flux, DAMGO, at 1 µM; active compounds read high
[7] = molecular target: Short transient receptor potential channel 4 (Mus musculus) (UniProt Q9QUQ5); experiment: mouse TRPC4 channel activators, dose response, cell-based, HEK293 TRPC4/mu-opioid, Fluo-4 calcium (AID 434937;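 active = primary screen activator hit with a dose response curve and TRPC4 channel activation at any tested dose; inactive = no activation, no dose response, or not a primary hit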)
[8] = molecular target: Short transient receptor potential channel 4 (Mus musculus) (UniProt Q9QUQ5); experiment: TRPC4 positive allosteric modulators, dose response, cell-based, HEK293 TRPC4/mu-opioid, Fluo-4 calcium, EC20 DAMGO (AID 434941;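 active = earlier screen potentiator hit that boosts the TRPC4 ion channel at some dose, with a dose response; inactive = no potentiation, no dose response, or not a prior hit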;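 also: calcium entry triggered by an EC20 dose of DAMGO at the co-expressed mu-opioid receptor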)
[9] = molecular target: Short transient receptor potential channel 6 (Mus musculus) (UniProt Q61143); experiment: inhibition of mouse TRPC6 channel, confirmation, selectivity assay for TRPC4 inhibitor project, cell-based, HEK293, membrane potential dye, duplicate (AID 434948;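 active = active in primary screen and both duplicates, each dropping signal beyond three positive-control SD with fluorescence still positive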); details: HEK293 TRPC6, membrane potential dye fluorescence, at 10 µM, stimulated with maximal-effect acetylcholine; active compounds read high
[10] = molecular target: Short transient receptor potential channel 6 (Mus musculus) (UniProt Q61143); experiment: activation of mouse TRPC6 channel, confirmation, selectivity assay for TRPC4 activator project, cell-based, HEK293, membrane potential dye, duplicate (AID 434950;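 active = membrane potential signal rise above negative control mean plus 3 SD in both duplicates, also active in the earlier TRPC4 screen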); details: HEK293 TRPC6, membrane potential fluorescence, at 10 µM; active compounds read high
[11] = molecular target: Short transient receptor potential channel 6 (Mus musculus) (UniProt Q61143); experiment: TRPC6 potentiation by TRPC4 potentiator hits, confirmation, selectivity assay for TRPC4 potentiator project, HEK293 cells, membrane potential dye, duplicate (AID 434952;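 active = compound raising the membrane signal above positive-control mean plus 3 SD in both repeats, and a primary screen hit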); details: HEK293 TRPC6, membrane potential dye fluorescence, at 10 µM, maximal acetylcholine added after compound; active compounds read high
[12] = molecular target: Short transient receptor potential channel 4 (Mus musculus) (UniProt Q9QUQ5); experiment: calcium flux activators in TRPC4/5HT1a cells, counter-screen for TRPC4 activator project, cell-based, second counter screen, HEK293 TRPC4/5HT1a, Fluo-4 (AID 434977;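 active = calcium signal rise above buffer-control mean plus 5 SD in both duplicates, and also a hit in the primary screen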); details: Fluo-4 calcium flux, at 10 µM; active compounds read high
[13] = calcium flux inhibitors in TRPC4/5HT1a cells, confirmation, counter-screen for TRPC4 inhibitor project, cell-based, second counter screen, HEK293 TRPC4/5HT1a, Fluo-4 (AID 434978;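 active = primary screen active whose calcium signal fell more than 3 SD beyond the full-serotonin control mean in both duplicate plates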); details: Fluo-4 calcium flux, at 10 µM, serotonin added to trigger calcium flux; active compounds read high
[14] = system: TRPC4 (mouse), co-expressed with 5HT1a in HEK293; experiment: calcium flux potentiators in TRPC4/5HT1a cells, confirmation, counter-screen for TRPC4 potentiator project, cell-based, second counter screen, HEK293 TRPC4/5HT1a, Fluo-4 (AID 434979); details: Fluo-4 calcium flux, at 10 µM, serotonin added at its EC20 dose; active compounds read high
[15] = calcium flux activation in mu-opioid HEK293 cells, confirmation, counter-screen for TRPC4 activator project, cell-based, HEK293 mu-opioid receptor line (AID 449723;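 active = hit in primary screen, with calcium signal over 5 SD above buffer well mean in both duplicates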;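 also: counter screen cells carry the mu-opioid receptor alone and lack TRPC4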); details: Fluo-4 calcium fluorescence, at 10 µM; active compounds read high
[16] = calcium flux enhancement in mu-opioid HEK293 cells, confirmation, counter-screen for TRPC4 allosteric potentiator project, cell-based, HEK293 mu-opioid receptor line (AID 449724;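 active = calcium signal rise more than 3 SD above the low-dose agonist control mean, in both duplicate plates and the primary screen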); details: Fluo-4 calcium flux, at 10 µM, compound added before EC20 DAMGO stimulus; active compounds read high

Measured: inhibition

Short transient receptor potential channel 4 (Mus musculus), sequence (Q9QUQ5 whole entry, looked up): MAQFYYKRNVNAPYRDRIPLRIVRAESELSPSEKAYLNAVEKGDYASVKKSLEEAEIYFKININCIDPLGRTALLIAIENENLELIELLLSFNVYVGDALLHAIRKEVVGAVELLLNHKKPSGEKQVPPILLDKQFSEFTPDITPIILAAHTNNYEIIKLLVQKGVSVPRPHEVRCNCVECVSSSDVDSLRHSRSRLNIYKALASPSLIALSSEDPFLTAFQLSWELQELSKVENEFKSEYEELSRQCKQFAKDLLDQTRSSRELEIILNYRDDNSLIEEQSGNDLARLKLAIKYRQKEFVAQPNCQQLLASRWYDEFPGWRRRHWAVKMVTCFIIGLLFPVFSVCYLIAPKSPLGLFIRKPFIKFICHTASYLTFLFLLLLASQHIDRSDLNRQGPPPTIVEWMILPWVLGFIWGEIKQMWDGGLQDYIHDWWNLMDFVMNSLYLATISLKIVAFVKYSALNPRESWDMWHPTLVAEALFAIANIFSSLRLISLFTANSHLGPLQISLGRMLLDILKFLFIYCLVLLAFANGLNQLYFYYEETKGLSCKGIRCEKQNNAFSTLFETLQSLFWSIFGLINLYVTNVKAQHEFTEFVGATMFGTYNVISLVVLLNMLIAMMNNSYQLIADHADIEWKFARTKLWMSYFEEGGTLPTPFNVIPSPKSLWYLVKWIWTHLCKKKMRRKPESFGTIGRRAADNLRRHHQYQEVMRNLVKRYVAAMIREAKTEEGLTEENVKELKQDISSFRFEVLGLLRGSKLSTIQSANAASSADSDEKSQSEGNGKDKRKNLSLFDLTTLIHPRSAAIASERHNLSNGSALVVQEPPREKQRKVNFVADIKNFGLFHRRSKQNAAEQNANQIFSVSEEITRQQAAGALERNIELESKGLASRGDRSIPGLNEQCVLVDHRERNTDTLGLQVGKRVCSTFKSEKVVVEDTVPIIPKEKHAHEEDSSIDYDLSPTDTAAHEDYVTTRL
Short transient receptor potential channel 6 (Mus musculus), sequence (Q61143 whole entry, looked up): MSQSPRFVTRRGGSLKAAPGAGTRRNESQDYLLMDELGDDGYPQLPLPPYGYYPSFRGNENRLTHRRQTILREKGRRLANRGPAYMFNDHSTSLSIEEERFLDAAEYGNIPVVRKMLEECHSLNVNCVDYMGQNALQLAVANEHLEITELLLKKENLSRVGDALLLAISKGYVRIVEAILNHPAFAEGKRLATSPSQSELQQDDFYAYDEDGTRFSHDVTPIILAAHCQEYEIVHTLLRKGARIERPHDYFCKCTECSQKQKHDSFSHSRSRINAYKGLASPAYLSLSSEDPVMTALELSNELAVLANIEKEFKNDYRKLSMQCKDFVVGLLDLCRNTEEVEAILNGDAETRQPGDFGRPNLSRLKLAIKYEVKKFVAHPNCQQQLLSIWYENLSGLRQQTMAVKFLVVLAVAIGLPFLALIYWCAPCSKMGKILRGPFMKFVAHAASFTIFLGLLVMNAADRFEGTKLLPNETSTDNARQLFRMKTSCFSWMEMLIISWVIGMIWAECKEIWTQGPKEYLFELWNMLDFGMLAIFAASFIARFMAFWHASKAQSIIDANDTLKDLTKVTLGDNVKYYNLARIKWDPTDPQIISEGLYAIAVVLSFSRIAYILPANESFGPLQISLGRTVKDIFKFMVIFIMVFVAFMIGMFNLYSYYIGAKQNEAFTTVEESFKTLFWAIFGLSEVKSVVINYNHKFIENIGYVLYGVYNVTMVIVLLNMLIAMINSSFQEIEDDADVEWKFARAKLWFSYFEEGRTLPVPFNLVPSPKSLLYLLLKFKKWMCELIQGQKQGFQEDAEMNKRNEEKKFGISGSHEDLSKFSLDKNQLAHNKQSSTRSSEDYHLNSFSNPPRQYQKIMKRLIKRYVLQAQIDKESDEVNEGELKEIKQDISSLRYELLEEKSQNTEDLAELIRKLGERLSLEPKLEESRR

Cc1[nH]c2ccc(C(=O)OC(C)C(=O)N(C)c3ccccc3)cc2c1C (stereo not given)
inactive: all assays above

COc1ccccc1Nc1nc(NCC2CCCO2)c2ccccc2n1 (stereo not given)
active: [5] 91% | [6] 50% | [9] 10% | [13] 31.5%
inactive: all other assays above

N=c1sccn1CC(=O)Nc1ccccc1Oc1ccccc1
active: [5] 92% | [6] 48% | [9] 48% | [13] 34.6%
inactive: all other assays above

COc1ccc(CN(C)C(=O)c2ccc(NC(=O)CC3SC(N4CCCC4)=NC3=O)cc2)c(OC)c1 (stereo not given)
active: [5] 56%
inactive: all other assays above

Cc1c(CCOC(=O)CC23CC4CC(CC(C4)C2)C3)sc[n+]1Cc1ccccc1
active: [5] 96% | [9] 44.5% | [13] 19.6%
inactive: all other assays above

O=C1CN=C(Nc2cccc(C(F)(F)F)c2)N1C1CCCC1
active: [5] 94% | [13] 26.8%
inactive: all other assays above

Cn1c(-c2ccc(F)cc2)cnc1NCc1ccc(F)cc1F
active: [5] 88% | [6] 46% | [13] 29.9%
inactive: all other assays above

O=C(NCCCN1CCN(c2cccc(Cl)c2)CC1)C1CCC(=O)N1Cc1ccccc1Cl (stereo not given)
active: [5] 90% | [6] 52% | [13] 35.9%
inactive: all other assays above

CSCCNCc1cn(-c2ccc(F)cc2F)nc1-c1ccccc1C
active: [5] 91%
inactive: all other assays above

CN(C)CCCNc1c2ccccc2nc2ccccc12
active: [5] 94% | [6] 62% | [13] 22.7%
inactive: all other assays above

O=c1c2ccccc2nc(SCc2ccc([N+](=O)[O-])cc2)n1CCCO
active: [5] 90% | [6] 68% | [13] 19.5%
inactive: all other assays above

Cc1cccc(CCN(C(=O)c2snc(C(N)=O)c2N)C(C(=O)NCC2CCCO2)c2ccc(F)cc2)c1 (stereo not given)
active: [5] 74% | [6] 68% | [13] 46.3%
inactive: all other assays above

Cc1nn(C(=O)CNS(=O)(=O)c2ccccc2)c(C)c1Sc1ccc(Cl)cc1
active: [5] 89% | [6] 62% | [9] 52.5% | [13] 11.3%
inactive: all other assays above

COc1cc2ccccc2c2c1CCCC2=O
active: [5] 85% | [13] 26.2%
inactive: all other assays above

O=C(c1ccc2c(c1)OCO2)C1CCCN(Cc2ccccc2OC(F)F)C1 (stereo not given)
active: [5] 89% | [13] 41.6%
inactive: all other assays above
